# In PubChem BioAssay (NCATS):
# Inconclusive results are not listed. A call without a number means that no potency is given here. Where a structure was tested more than once in an assay, its records may differ in their call. Calls of active or inactive are those of the source. The call rests on the fitted dose curve; in most records, active means well fitted curve in the direction sought with a large enough effect; inconclusive means small, poorly fitted or top-dose-only effect, or another doubt; inactive means no such curve, though single readings can be large; an effect the other way counts as inactive or inconclusive.
# Biological target: Cytochrome P450 3A4 (Homo sapiens) (UniProt P08684)
# Experiment: qHTS Assay for Inhibitors and Substrates of Cytochrome P450 3A4 (AID 884); further: nearly all actives have a fitted effect of over 50% in size; further: potency means the concentration at half of the fitted maximal effect
# Conditions: recombinant CYP3A4, Luciferin-PPXE luminescence; series mostly up to 57.1 µM
# Method in brief: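 20 nM human CYP3A4 with 25 uM Luciferin-PPXE (at KM) in 200 mM KPO4, preincubated 10 min with compound; NADPH regeneration started a 60 min RT reaction. Luciferin detected by luminescence, normalized to 57 uM ketoconazole as full inhibition.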
# Cytochrome P450 3A4 (Homo sapiens), sequence (P08684 whole entry, looked up): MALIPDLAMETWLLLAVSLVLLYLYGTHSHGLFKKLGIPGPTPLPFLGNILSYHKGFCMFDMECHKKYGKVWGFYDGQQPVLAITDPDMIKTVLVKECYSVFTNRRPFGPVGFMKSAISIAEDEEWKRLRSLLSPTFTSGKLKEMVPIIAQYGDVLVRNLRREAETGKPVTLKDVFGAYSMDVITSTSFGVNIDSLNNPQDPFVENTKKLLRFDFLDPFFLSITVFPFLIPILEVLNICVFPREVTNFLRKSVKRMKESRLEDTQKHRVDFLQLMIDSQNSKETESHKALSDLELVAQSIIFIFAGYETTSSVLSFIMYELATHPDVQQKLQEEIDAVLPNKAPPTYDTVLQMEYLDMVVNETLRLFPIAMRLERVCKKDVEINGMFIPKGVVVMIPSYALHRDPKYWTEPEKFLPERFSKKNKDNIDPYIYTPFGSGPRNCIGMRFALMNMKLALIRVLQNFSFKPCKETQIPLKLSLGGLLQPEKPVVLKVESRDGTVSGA
Compound,Potency,"activity change, negative = inhibition"
N#CCCN(CC#Cc1ccccc1)OCc1ccccc1,199 nM (active),
COCn1c2ccccc2c2nnc(C(=O)O)nc21,,-11.5% [at 11.4 µM] (inactive)
COC(=O)C12CC3(CCC4C5C(C(OCc6ccccc6)C41)C52)OCCO3 (stereo not drawn),,-29.8% [at 11.4 µM] (inactive)

# Biological target: Cytochrome P450 2D6 (Homo sapiens) (UniProt P10635)
# Experiment: qHTS Assay for Inhibitors and Substrates of Cytochrome P450 2D6 (AID 891);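 further: luciferin methyl ether substrate demethylated by CYP2D6 with NADPH regeneration; nearly all actives have a fitted effect of over 60% in size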
# Conditions: recombinant CYP2D6, luciferin-ME EGE luminescence; series mostly up to 57.1 µM
# Method in brief: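 Human CYP2D6 (5 nM) with 30 uM Luciferin-ME EGE (at Km) in 100 mM KPO4, compound preincubated 10 min, then NADPH regeneration system for 60 min at room temperature. Luciferin read by luminescence; normalized to 1.43 uM quinidine.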
# Cytochrome P450 2D6 (Homo sapiens), sequence (P10635 whole entry, looked up): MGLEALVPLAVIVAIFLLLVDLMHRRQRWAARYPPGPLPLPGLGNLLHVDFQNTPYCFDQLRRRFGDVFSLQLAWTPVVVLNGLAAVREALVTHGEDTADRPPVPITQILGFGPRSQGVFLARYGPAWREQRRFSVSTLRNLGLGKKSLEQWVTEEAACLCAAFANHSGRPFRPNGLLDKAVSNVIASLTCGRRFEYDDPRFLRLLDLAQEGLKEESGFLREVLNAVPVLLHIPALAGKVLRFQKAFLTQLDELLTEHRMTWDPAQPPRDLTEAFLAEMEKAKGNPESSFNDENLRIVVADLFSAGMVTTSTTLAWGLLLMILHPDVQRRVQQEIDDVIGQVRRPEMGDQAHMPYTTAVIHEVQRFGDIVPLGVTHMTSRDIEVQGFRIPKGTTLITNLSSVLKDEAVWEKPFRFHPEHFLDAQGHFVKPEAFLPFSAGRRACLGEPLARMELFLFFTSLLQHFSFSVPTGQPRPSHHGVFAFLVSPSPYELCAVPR
row,Compound,"activity change, negative = inhibition"
1,N#CCCN(CC#Cc1ccccc1)OCc1ccccc1,-16.6% [at 11.4 µM] (inactive)
2,COCn1c2ccccc2c2nnc(C(=O)O)nc21,12.8% [at 11.4 µM] (inactive)
3,COC(=O)C12CC3(CCC4C5C(C(OCc6ccccc6)C41)C52)OCCO3 (stereo not drawn),0.322% [at 11.4 µM] (inactive)

# Biological target: Cytochrome P450 2C19 (Homo sapiens) (UniProt P33261)
# Experiment: qHTS Assay for Inhibitors and Substrates of Cytochrome P450 2C19 (AID 899); further: nearly all actives have a fitted effect of over 60% in size; further: potency means the concentration at half of the fitted maximal effect
# Conditions: recombinant CYP2C19, luciferin-H EGE luminescence; series mostly up to 57.1 µM
# Method in brief: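 Reactions contain 5nM enzyme, 10uM Luciferin-H EGE (KM) and 50mM KPO4; compound preincubates 10 min at 37C, NADPH regeneration starts turnover for 60 min. Luminescence after detection reagent gives activity.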
# Cytochrome P450 2C19 (Homo sapiens), sequence (P33261 whole entry, looked up): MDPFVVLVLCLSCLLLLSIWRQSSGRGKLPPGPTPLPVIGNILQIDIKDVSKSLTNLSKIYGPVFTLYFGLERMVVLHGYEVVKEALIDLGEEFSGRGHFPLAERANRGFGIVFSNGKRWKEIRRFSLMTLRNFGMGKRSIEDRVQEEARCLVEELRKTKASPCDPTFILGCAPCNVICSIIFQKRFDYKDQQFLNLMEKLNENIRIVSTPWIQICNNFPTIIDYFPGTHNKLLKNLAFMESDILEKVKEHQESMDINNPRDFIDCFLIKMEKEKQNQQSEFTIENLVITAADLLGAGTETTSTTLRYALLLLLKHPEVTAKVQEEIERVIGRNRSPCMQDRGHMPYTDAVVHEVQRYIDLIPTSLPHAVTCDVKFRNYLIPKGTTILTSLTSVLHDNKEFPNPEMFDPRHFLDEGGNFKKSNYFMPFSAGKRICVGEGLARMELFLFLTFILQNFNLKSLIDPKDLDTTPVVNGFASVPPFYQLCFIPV
Compound,Potency,"activity, negative = inhibition"
N#CCCN(CC#Cc1ccccc1)OCc1ccccc1,316 nM (active),
COCn1c2ccccc2c2nnc(C(=O)O)nc21,,65.8% [at 11.4 µM] (inactive)
COC(=O)C12CC3(CCC4C5C(C(OCc6ccccc6)C41)C52)OCCO3 (stereo not drawn),1580 nM (active),

# Test system: not listed separately
# Experiment: qHTS for Inhibitors of Plasmodium falciparum (DD2) proliferation (AID 504314); further: potency means the concentration at half of the fitted maximal effect;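 on activity, negative = inhibition: parasite DNA measured by SYBR Green fluorescence after red cell lysis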
# Conditions: P. falciparum Dd2 in erythrocytes, SYBR Green growth, 72 h; series mostly up to 6.11 µM
# Method in brief: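 Quantitative HTS growth inhibition: SYBR Green I binding to parasite DNA after 72 h drug exposure of infected erythrocytes (0.3% parasitemia, 2.5% hematocrit). Signals normalized per plate to inhibitor and vehicle wells.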
Compound,Potency,"activity, negative = inhibition"
CC=COC(=O)N[C@@H](c1ccccc1)[C@]1(C(C)=O)CCOC1=O,inactive,
C[C@H]1CC[C@H]2C(=O)N[C@H](Cc3ccccc3)C(=O)N2[C@H]1c1ccccc1,inactive,
COc1cc2c(cc1OC)[C@@H]1O[C@](c3ccsc3)(C2)Oc2cc(-c3ccccc3)oc(=O)c21,inactive,
CCOC(=O)CN1C(=O)[C@]2(O[C@H](C)CC3=CCCC32)c2c(Br)cccc21 (stereo partly drawn),inactive,
C[C@H](ON=C1[C@H]2CCn3c(=O)n(-c4ccccc4)c(=O)n3[C@@H]2[C@H](O)[C@@H]2O[C@H]12)c1cn([C@H](CO)Cc2ccccc2)nn1,inactive,
C=CCOC(=O)C(C(C)=O)[C@@H](NC(=O)OC)c1cccs1 (stereo partly drawn),inactive,
Cc1cc(O)cc(O)c1C(=O)OC1(C)C(=O)C=C2C=C(C=CC(=O)O)OC=C2C1=O (stereo not drawn),inactive,
COC(=O)C(C(C)=O)[C@@H](NC(=O)NCc1ccccc1)c1ccccc1 (stereo partly drawn),inactive,
CCN1C(=O)N(S(=O)(=O)c2ccc(C)cc2)C(c2ccccc2)C(C(=O)OC)=C1C (stereo not drawn),inactive,
Cc1cc(C)cc(CO[C@H]2C=C[C@@H](c3ccccc3)O[C@H]2CO)c1,inactive,
COC(=O)CC=C1c2ccccc2[C@@H](NC(=O)OC)[C@@H]1C,inactive,
CCCCc1cc2c(cn1)=C(OC(=O)CCC(=O)OC)C(C)(OC(=O)CC)C(=O)C=2 (stereo not drawn),,-0.996% [at 1.12 µM] (inactive)
CC(=O)OC[C@H]1O[C@H](CC=NOC[C@@H](O)[C@H]2O[C@@H]3OC(C)(C)O[C@H]3[C@@H]2O)C=C[C@H]1OC(C)=O,inactive,
CCN1C(=O)NC(c2ccc(Br)cc2)C(C(C)=O)=C1C (stereo not drawn),inactive,
N#CCCN(CC#Cc1ccccc1)OCc1ccccc1,inactive,
COC(=O)NC(C=Cc1ccccc1)C(C(C)=O)C(=O)OC (stereo not drawn),inactive,
C(#C[C@@H]1C=C[C@H]2OC(c3ccccc3)OC[C@H]2O1)c1ccccc1 (stereo partly drawn),inactive,
COC(=O)N[C@@H](CCc1ccccc1)[C@]1(C(=O)OC)CCCC1=O,inactive,
COC(=O)C1=C(C(=O)OC)[C@@H]2N(C)c3ccccc3[C@@]23CCC(=O)N(CC(C)C)C3=N1,inactive,
CC(CCN1CCCCc2nc(C)c(C)cc21)=NO[C@H](C)c1cn([C@@H]2COC[C@@H]2O)nn1,inactive,

Compound,Potency,"activity, negative = inhibition"
C=C(C#Cc1ccc(OC)cc1)CCN1C=C(C(=O)OCC)C(c2ccccc2)NC1=O (stereo not drawn),inactive,
COCCN1C=C2C(=O)C(C)(OC(=O)C3CCCC3)C(=O)C(c3ccccc3)=C2C=C1CCCC(=O)OC (stereo not drawn),inactive,
C[C@H]1CCCC(=O)N[C@@H](c2ccccc2)[C@@H](C)CCCC(=O)N[C@@H]1c1ccccc1,inactive,
COc1ccc(-c2nc3c(c4c2C[C@H](c2ccccc2)OC4)CN(C(=O)N[C@@H](C)c2ccccc2)CC3)c(C)c1,,3.19% [at 1.12 µM] (inactive)
COCn1c2ccccc2c2nnc(C(=O)O)nc21,inactive,
CCN1C(=O)[C@@H]2[C@H]3[C@H](O)[C@H](O)CC(=NOCC[C@@H]4C=C[C@H](OC(C)=O)[C@@H](COC(C)=O)O4)[C@@H]3CC[C@H]2C1=O,inactive,
COC(=O)[C@H](Cc1ccccc1)NC(=O)O[C@@H]1C(=O)c2cc(Br)ccc2O[C@H]1c1ccc2c(c1)OCO2,inactive,
COC(=O)[C@H](COC(C)(C)C)NC(=O)O[C@@H]1C(=O)c2cc(Br)ccc2O[C@H]1c1ccc2c(c1)OCO2,inactive,
C=C(C)C(=O)C=Cc1ccc(Br)cc1,inactive,
COc1ccc(-c2nc(-c3ccccc3)c(NC(C)(C)C)o2)cc1,1.69 µM (active) and inactive,
CCOC(=O)CCN1C(=O)[C@@H]2[C@H]3[C@H](O)[C@H](O)CC(=NNC(=O)OCc4ccccc4)[C@H]3CC[C@H]2C1=O,inactive,
CCOC(=O)N1C2=NC(C(=O)OC)=C(C(=O)OC)[C@@H]3N(Cc4ccccc4)c4ccccc4[C@]23C[C@H]1C(=O)OC,,-1.2% [at 1.12 µM] (inactive)
COC(=O)CC=C[C@@H](C)[C@H](NC(=O)OCC(Cl)(Cl)Cl)c1cccc(OC)c1,inactive,
COC(=O)C12CC3(CCC4C5C(C(OCc6ccccc6)C41)C52)OCCO3 (stereo not drawn),inactive,
CCN1C(=NCCc2cccnc2)NC(CCc2ccccc2)C(C(=O)OC)=C1C (stereo not drawn),inactive,
COC(=O)C1=C(C)N(CCC(C)O[Si](C)(C)C(C)(C)C)C(=O)N(C(C)=O)C1c1ccccc1 (stereo not drawn),inactive,
C=CCOC(=O)NC(c1ccc(F)c(F)c1)S(=O)(=O)c1ccc(Cl)cc1 (stereo not drawn),inactive,
CCOC(=O)OC[C@H]1O[C@H](C#Cc2ccc(C)cc2C)C=C[C@H]1OC(=O)OCC,inactive,
CCN(CC)CCCN=C1NC(c2cccc(C(F)(F)F)c2)C(C(=O)OC)=C(C)N1CC (stereo not drawn),inactive,
